According to the supplement of paper PMC12340641:
Where a name gives a salt, the structure may show the parent alone.

Assays:
[1] = target: IKZF1 (dCK*-IKZF1 fusion in HEK293FT) (UniProt Q13422); assay: inhibition of IKZF1 HTRF signal (DMSO = 0%, pomalidomide 10 uM = 100%); higher = lower IKZF1 protein level; conditions: compound concentration: 5 uM, overnight (~20 h)
In short: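 Percent inhibition of IKZF1 signal was calculated per plate with vehicle and a reference degrader as anchors. The anchors were 0% for vehicle and 100% for the degrader, applied to background-subtracted 665/620 nm time-resolved FRET ratios from a commercial HTRF total-IKZF1 kit. Signal came from HEK293FT cells stably expressing an IKZF1 fusion, treated overnight at 37 °C with 5 μM compound in single wells of 384-well plates.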

HEK293FT dCK*-only = assay: relative growth in counter assay (no AraC = 100%, AraC + DMSO = 0%); higher = more growth rescue independent of IKZF1; conditions: compound concentration: 5 uM; AraC concentration: 0.3 uM; overnight pretreatment + 4 days AraC
In short: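 Nuclei were counted by imaging after Hoechst 33342 staining on day 5, in HEK293FT cells (300/well, 384-well) expressing only an engineered kinase construct. Compound at 5 μM went in 2 h after seeding, followed after overnight at 37 °C by a nucleoside suicide substrate at 0.3 μM plus medium for 4 days. Per plate, wells lacking suicide substrate defined 100% and those with substrate plus vehicle defined 0%.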

HEK293FT dCK*-IKZF1 = assay: relative growth recovery (pomalidomide 10 uM = 100%, DMSO = 0%); higher = more growth rescue (IKZF1 fusion degradation); conditions: compound concentration: 5 uM; AraC concentration: 0.3 uM; overnight pretreatment + 4 days AraC
In short: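 Means of duplicates from different days are given for growth recovery, normalised per plate against a reference degrader and vehicle. The reference degrader set the 100% level and vehicle the 0% level. HEK293FT cells stably expressing a deoxycytidine kinase–IKZF1 fusion (300/well, 384-well) received 5 μM compound 2 h after seeding and, after overnight at 37 °C, 0.3 μM of a nucleoside suicide substrate plus medium for 4 days. Nuclei stained with Hoechst 33342 were then counted by whole-well imaging on day 5.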

Sequence of IKZF1 (dCK*-IKZF1 fusion in HEK293FT) (Q13422 whole entry, looked up, the tested form may be a part): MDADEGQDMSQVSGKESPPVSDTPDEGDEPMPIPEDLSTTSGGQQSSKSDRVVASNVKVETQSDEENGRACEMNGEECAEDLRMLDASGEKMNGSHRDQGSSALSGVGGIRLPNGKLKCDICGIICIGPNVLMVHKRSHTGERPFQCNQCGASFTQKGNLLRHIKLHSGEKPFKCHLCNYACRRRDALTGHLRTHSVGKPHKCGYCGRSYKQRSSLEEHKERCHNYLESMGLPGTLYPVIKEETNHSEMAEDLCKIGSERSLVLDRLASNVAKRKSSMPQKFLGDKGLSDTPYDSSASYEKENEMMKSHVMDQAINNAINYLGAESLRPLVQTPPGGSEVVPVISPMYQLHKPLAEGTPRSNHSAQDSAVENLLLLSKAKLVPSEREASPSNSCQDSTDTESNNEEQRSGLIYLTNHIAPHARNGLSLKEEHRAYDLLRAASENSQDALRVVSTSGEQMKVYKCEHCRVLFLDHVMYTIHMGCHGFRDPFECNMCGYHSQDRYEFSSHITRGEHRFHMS

Row | SMILES | inhibition of IKZF1 HTRF signal [1] | relative growth in counter assay (HEK293FT dCK*-only) | relative growth recovery (HEK293FT dCK*-IKZF1)
1 | COc1ccc(CCN(C)CCc2ccc(OC)c(OC)c2)cc1OC | -8.39% | 5.51% | 1.83%
2 | O=C(N/N=C/c1ccc([N+](=O)[O-])o1)c1ccc(O)cc1 | 10.2% | -1.19% | -2%
3 | Fc1ccc(C(c2ccc(F)cc2)N2CCN(C/C=C/c3ccccc3)CC2)cc1 [flunarizine] | -47% | 1.76% | -0.165%
4 | CCN(CC)CCOc1ccccc1C(=O)CCc1ccccc1 [etafenone] | 11% | 2.17% | -1.08%
5 | CCOC(=O)C1=C[C@]2(CC)CCCN3CCc4c(n1c1ccccc41)[C@@H]32 | -26.3% | -0.08% | 3.4%
6 | CO[C@H]1C[C@@H]2CC[C@@H](C)[C@@](O)(O2)C(=O)C(=O)N2CCCC[C@H]2C(=O)O[C@H]([C@H](C)C[C@@H]2CC[C@@H](O)[C@H](OC)C2)CC(=O)[C@H](C)/C=C(\C)[C@@H](O)[C@@H](OC)C(=O)[C@H](C)C[C@H](C)/C=C/C=C/C=C/1C [Rapamycin] | -24.4% | -20.8% | -7.58%
7 | C[C@@H]1CC2C3CCC4=CC(=O)C=C[C@]4(C)[C@@]3(F)[C@@H](O)C[C@]2(C)[C@H]1C(=O)CO (stereo not given in full) | 19.4% | -5.74% | -0.19%
8 | Oc1ccc(/C=C/c2cc(O)cc(O)c2)cc1 [Resveratrol] | -25.5% | 5.43% | 2.06%
9 | CCC(C)c1ccc(NC(=O)Cn2cnc3c2c(=O)n(C)c(=O)n3C)cc1 (stereo not given) | -44.5% | -2.66% | 1.29%
10 | CC(C)(C)c1ccc(-c2nc3cccc(N4CCN(Cc5ccc6nccnc6c5)CC4)c3[nH]2)cc1 | -23.9% | 5.2% | 9.79%
11 | O=C(Nc1ccc(F)cc1)N1CCc2ccccc2C1c1ccc(C(F)(F)F)cc1 (stereo not given) | -25.5% | 4.9% | -0.27%
12 | CCC(=N\O)/C(C)=C/c1ccc(F)cc1 | 12.6% | -3.61% | -0.58%
13 | CSc1ccc2c(c1)N(CCC1CCCCN1C)c1ccccc1S2 (stereo not given) [Thioridazine HCl] | -1.96% | -2.48% | -2.37%
14 | Clc1ccc(COC(Cn2ccnc2)c2ccc(Cl)cc2Cl)cc1 (stereo not given) | -29.1% | 1.65% | 0.49%
15 | COc1ccc2cc1Oc1ccc(cc1)C[C@H]1c3cc(c(OC)cc3CCN1C)Oc1c(OC)c(OC)cc3c1[C@H](C2)N(C)CC3 [Tetrandrine (Fanchinine)] | 8.84% | -14.3% | -3.42%
16 | Oc1c(Br)cc(Br)c2cccnc12 | 1.09% | -4.45% | -2.54%
17 | Cc1cc(NC(=O)C(c2ccccc2)N2CCCc3ccccc32)no1 (stereo not given) | -21.4% | -9.71% | 1.48%
18 | COc1cccc2c1C(=O)c1c(O)c3c(c(O)c1C2=O)C[C@@](O)(C(=O)CO)C[C@@H]3O[C@H]1C[C@H](N)[C@H](O[C@@H]2CCCCO2)[C@H](C)O1 [Pirarubicin] | 37.3% | -33.8% | -13.1%
19 | COc1cc(NS(=O)(=O)c2ccc(N)cc2)nc(OC)n1 | -24.5% | -0.83% | -4.54%
20 | OCCN=CCNc1ccc(NCCNCCO)c2c(O)c3c(O)ccc(O)c3c(O)c12 [Mitoxantrone HCl] | -45.5% | -34.8% | -13.6%
21 | O=C(OC)C1=C(C)NC(C)=C([N+]([O-])=O)[C@H]1[C@]2=CC=CC=C2C(F)(F)F | -26.8% | 0.45% | -0.325%
22 | COC(=O)Nc1nc2cc(SC(C)C)ccc2[nH]1 [methiazole] | 36.1% | -32.7% | -10.8%
23 | NC(=O)c1nnn(Cc2cc(Cl)c(C(=O)c3ccc(Cl)cc3)c(Cl)c2)c1N [carboxyamidotriazole] | -49.1% | -4.77% | -2.6%
24 | O=S(=O)(O)CCSSCCS(=O)(=O)O | -1.7% | -2.36% | 0.365%
25 | CN1CCN(c2ncc(-c3cc(Cl)cc(Cl)c3Cl)c(N)n2)CC1 [sipatrigine] | 11.5% | 5.22% | 2.4%
26 | CC(C)(C)c1ccc(C(O)CCCN2CCC(C(O)(c3ccccc3)c3ccccc3)CC2)cc1 (stereo not given) | -24.6% | -9.63% | -1.42%
27 | CC[n+]1c(-c2ccccc2)c2cc(N)ccc2c2ccc(N)cc21 | 39.8% | -32.8% | -12.2%
28 | CC(=O)c1ccc(S(=O)(=O)NC(=O)NC2CCCCC2)cc1 | -56.1% | 5.07% | 1.03%
29 | CN[C@H]1CC[C@@H](c2ccc(Cl)c(Cl)c2)c2ccccc21 | -23.8% | 0.69% | -1.94%
30 | O=C(O)c1ccccc1-c1c2cc(I)c(=O)c(I)c-2oc2c(I)c(O)c(I)cc12 | 23.2% | -0.87% | -1.36%
